# An excerpt weighted towards active compounds, which were near 21% of everything screened.
# Pf growth 96h = Primary qHTS for delayed death inhibitors of the malarial parasite plastid, 96 hour incubation. P. falciparum luciferase reporter growth, 96 h. Potency, µM (top dose mostly 28.7 µM), for the others: at the highest dose activity change, negative = inhibition, usual class: inhibitors. actives 6.9% (n = 320,000); also: potency is read from the fitted curve at half-maximal effect; % is scaled to controls: 0 for no effect and ±100 for the full control effect
#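 Two-generation exposure (96 h) targets delayed-death phenotype. Reporter parasites carrying integrated firefly luciferase, in red cells at 2% hematocrit and 0.05% parasitemia final, kept at 37 C, 5% CO2; luminescence loss indicates inhibition.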
# Cycloheximide cs = Cycloheximide Counterscreen for Small Molecule Inhibitors of Shiga Toxin. cell reporter, cycloheximide protein synthesis inhibition counterscreen. actives 12% (n = 300,000). max response, %. AID 2314, 2010; in the data active = max response mostly above about 13%, no sharp cut-off; inactive = mostly below about 14%; also: read at 38.3 µM for the half of the compounds with a filed dose; 0% is about no effect
# Shiga inhibitor = A qHTS for Small Molecule Inhibitors of Shiga Toxin. Vero cells, Shiga toxin protein synthesis inhibition reporter. inhibition, % at 38.7 µM. actives 9.2% (n = 290,000). AID 2315, 2010; in the data active = inhibition mostly above about 28%, no sharp cut-off; inactive = mostly below about 43%; also: 0% is about no effect
# FBPA Giardia inh = qHTS Assay for Inhibitors of Fructose-1,6-bisphosphate Aldolase from Giardia Lamblia | AID 2451, 2010 | actives 0.71% (n = 290,000) | A8B2U2 | Potency, µM (titrated, usually from 59.6 µM), without a hit: top-dose activity, negative = inhibition, usual class: inhibitors | purified Giardia FBPA; also: potency is read from the fitted curve at half-maximal effect; % is scaled to controls: 0 for no effect and ±100 for the full control effect; nearly all actives have a fitted effect of over 55% in size
# Target sequence (A8B2U2 whole entry, looked up): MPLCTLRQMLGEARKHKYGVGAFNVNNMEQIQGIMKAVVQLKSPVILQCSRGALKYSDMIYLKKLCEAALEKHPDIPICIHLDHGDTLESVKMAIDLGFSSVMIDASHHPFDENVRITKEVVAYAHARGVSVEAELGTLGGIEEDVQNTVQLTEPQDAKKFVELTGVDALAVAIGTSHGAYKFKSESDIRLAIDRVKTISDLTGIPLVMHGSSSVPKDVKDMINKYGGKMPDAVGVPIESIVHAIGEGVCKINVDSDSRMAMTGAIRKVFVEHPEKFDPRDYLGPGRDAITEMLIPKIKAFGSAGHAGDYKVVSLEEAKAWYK
#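 40 nM FBPA preincubated 10 min at RT with compound (up to 57.5 uM final), then substrate plus GAPDH/TPI/NAD/arsenate coupling and diaphorase/resazurin added. Fluorescence read after 20 min at RT, 525/598 nm.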
# NS1 inh = qHTS Assay for Inhibitors of Influenza NS1 Protein Function. AID 2326, 2010. Potency, µM (series often up to 46.1 µM), without a hit: top-dose activity, positive = more growth. actives 0.4% (n = 270,000); calls by dose curve; also: potency is read from the fitted curve at half-maximal effect; actives are rising curves; nearly all actives have a fitted effect of over 50% in size
#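 Growth recovery, yeast-based: influenza A NS1 expressed in S. cerevisiae causes slow growth, and suppressors are detected by OD600. The parent strain without NS1 is used as positive control.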
# Pf growth 48h = Primary qHTS for delayed death inhibitors of the malarial parasite plastid, 48 hour incubation; P. falciparum luciferase growth in erythrocytes, 48 h; Potency, µM (doses to about 28.7 µM), without a hit: top-dose activity change, negative = inhibition, hits mostly inhibitors; actives 5.9% (n = 310,000); AID 504832, 2011; also: potency is read from the fitted curve at half-maximal effect; % is scaled to controls: 0 for no effect and ±100 for the full control effect
#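 In quantitative HTS format, infected erythrocytes bearing luciferase-reporter parasites were treated for a single generation at 37 C. Luminescence after adding detection reagent served as the growth measure.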
# Flu NS1 inh = Assay for Inhibitors of Influenza NS1 Protein Function: Hit Validation | activity change, negative = inhibition, % at 32.9 µM | shares compounds with NS1 inh | influenza NS1 function cell assay, 15-point titration | 1,400 tested, under 10 active; calls by dose curve; also: 0% is about no effect
# PR8 titer = Assay for Inhibitors of Influenza NS1 Protein Function: Influenza virus replication assay in MDCK cells infected with virus A/PR/8/34. actives 30% (n = 95). AID 504647, 2011. shares compounds with NS1 inh. MDCK infected influenza A/PR/8/34, virus titer TCID50; hits give low values. virus titer (log TCID50), log10 TCID50 at 5 µM; call rule not given here
# * = called active by the depositor; ? = inconclusive; nt = no result given. Unless noted, calls follow the shape of the dose curve; as a rule, active = well fitted curve in the direction sought with a large enough effect; inconclusive = small, poorly fitted or top-dose-only effect, or another doubt; inactive = no such curve, though single readings can be large; an effect the other way counts as inactive or inconclusive.
SMILES,Pf growth 96h,Cycloheximide cs,Shiga inhibitor,FBPA Giardia inh,NS1 inh,Pf growth 48h,Flu NS1 inh,others
CC(=O)OCC1OC(n2cnc3c(=O)[nH]cnc32)C(OC(C)=O)C1OC(C)=O (stereo unspecified),nt,nt,nt,-0.2%,nt,nt,nt,
N#CCSc1nnc(-c2c[nH]c3ccccc23)o1,?,-2.9,-11.9,nt,15.7%,-5.5%,nt,
CCOc1ccc(/C(O)=C2/C(=O)C(=O)N(c3ncccn3)C2c2ccccc2)cc1 (stereo unspecified),-4.6%,66.4*,57.8*,29.1%,2µM*,22.3%,-11.6,
Cc1cc(C)c(C)c(S(=O)(=O)N2CCCCC2C(=O)O)c1C (stereo unspecified),?,-4.5,-2.4,-19.1%,nt,0.3%,nt,
c1ccc(Nc2cc(Nc3ccccc3)[nH]n2)cc1,104.2%,-1.8,-12.4,-27.5%,4.47µM*,-15.9%,-5.3,
Cc1ccc(S(=O)(=O)Nc2ccccc2C(=O)OC(C)C(=O)Nc2ccc3ccccc3c2)cc1[N+](=O)[O-] (stereo unspecified),?,1.6,12.5,-0.6%,4.47µM*,-9.9%,-10.2,
CCOc1ccc2c(c1)C(c1ccccc1)=NNC(c1ccccc1)=N2,-19.8%,45.4*,57.4*,-7.1%,11.2µM*,?,-13.2,
COc1cccc(OC)c1NC(=O)C1CCCN1C(=O)Nc1cccc(Cl)c1 (stereo unspecified),-14.0%,1.2,13.4,3.1%,13.8%,15.2%,nt,
CC(C)CC(C(=O)Nc1oc(-c2ccco2)c(-c2ccco2)c1C#N)N1C(=O)c2ccccc2C1=O (stereo unspecified),?,-1.4,-3.4,-26.6%,10µM*,?,-11.2,PR8 titer=8
COc1ccc(CC(=O)Nc2nc(-c3ccc(OC)c(OC)c3)cs2)cc1OC,-13.6%,-3.0,25.0,0.7%,-11.3%,-18.0%,nt,
COc1ccc(/C=N/NC(=O)CCc2c(C)n[nH]c2C)cc1OC,nt,1.1,20.0,3.0%,5.62µM*,-0.1%,18.7,
COc1ccccc1Nc1nn2c(=O)c3ccc(C(=O)N4CCC(C)CC4)cc3nc2s1,-14.9%,-7.7,-11.6,2.3%,?,?,?,
Cc1c(C(=O)Nc2cccc(Cl)c2)oc2ccc(S(=O)(=O)N3CCC4(CC3)OCCO4)cc12,11.9%,-0.3,18.4,-17.9%,11.2µM*,0.0%,-19.1,
Cc1cccc(C)c1NC(=O)CCS(=O)(=O)c1cccc2nonc12,16.3%,-4.7,6.6,-9.8%,?,0.0%,5.0,
CCCCC1=CC2=C(c3ccco3)C(=O)C(C)(OC(=O)c3ccc(OC)cc3)C(=O)C2=CN1CCc1ccccn1 (stereo unspecified),?,5.1,39.7,?,?,?,19.7,
COc1ccccc1N1CCN(C(=O)C2CCCN(S(=O)(=O)c3ccc4c(c3)CCCN4C(C)=O)C2)CC1 (stereo unspecified),39.0%,2.1,-18.4,6.7%,?,?,-20.5,
CCOC(=O)/C=C1\NC(C)(C)Cc2cc(OC)c(O)cc21,31.2%,-7.6,-0.8,-6.3%,?,?,20.0,
CN(C)CCN=Cc1c(O)n(-c2cccc3ccccc23)c(=O)[nH]c1=O,10.4µM*,6.1,18.7,7.9%,?,-3.3%,7.4,
O=C1OCC2=C1C(c1ccc(F)cc1)c1cc3c(cc1N2)OCO3 (stereo unspecified),32.5%,-4.7,-7.0,-2.8%,nt,8.1%,nt,
O=C(c1ccc(C(F)(F)F)cc1)N1CCC(=O)N(C(COCc2ccc(C(F)(F)F)cc2)Cc2ccccc2)CC1 (stereo unspecified),9.28µM*,14.7,22.3,12.7%,?,?,-18.2,
COc1cc2c(cc1OC)/C(=C/C(=O)N1CCOCC1)NC(C)(C)C2,?,18.2,5.7,?,?,-4.3%,1.5,
CC(=O)N1c2ccc(S(=O)(=O)N3CCC(C(=O)Nc4cccc(C(F)(F)F)c4)CC3)cc2CC1C (stereo unspecified),?,-2.4,11.0,-0.9%,13.4%,?,nt,
Cc1nc(C)c(-c2nnc(-c3ccc(C(C)(C)C)cc3)o2)cc1C(=O)NN,5.3%,0.0,-5.0,1.6%,10µM*,?,29.0,
O=S(=O)(c1ccc2c(c1)OCCO2)C1CCC(O)CC1 (stereo unspecified),-3.5%,nt,nt,nt,nt,17.0%,nt,
Cc1ccc(Cn2c(SCC(=O)N3CC(=O)Nc4ccccc43)nc3ccccc3c2=O)cc1,13.1µM*,7.4,-3.5,-1.0%,12.6µM*,?,5.8,
SMILES,Pf growth 96h,Cycloheximide cs,Shiga inhibitor,FBPA Giardia inh,NS1 inh,Pf growth 48h,Flu NS1 inh,others
CCCCC1=CC2=CC(=O)C(C)(OC(=O)CC)C(=O)C2=CN1CCc1ccccn1 (stereo unspecified),?,-2.1,-8.5,?,?,?,7.5,
COc1cc(NC(=O)C2CCC(CNc3c(N4CCC(C)CC4)c(=O)c3=O)CC2)cc(OC)c1 (stereo unspecified),-26.6%,-7.8,-12.4,0.1%,17.4%,nt,nt,
COc1ccc(NC(=O)NCCN2CCc3ccccc3C2)cc1,?,-1.5,12.8,?,4.0%,0.7%,nt,
CCCOc1ccc(/C(O)=C2/C(=O)C(=O)N(c3cc(C)on3)C2c2ccc(C(=O)OC)cc2)cc1 (stereo unspecified),9.1%,-0.9,-5.1,17.1%,10µM*,2.7%,-8.6,
CCOC(=O)CN1CC23C=CC(O2)C(C(=O)Nc2ccc(OC)cc2OC)C3C1=O (stereo unspecified),?,12.0,10.4,-22.9%,3.16µM*,16.6%,-2.4,
O=C(c1ccc(Cl)c(Cl)c1)N1CCC(=O)N(C(COCc2cccc(Cl)c2)Cc2ccccc2)CC1 (stereo unspecified),-102.9%,-5.3,-14.0,-5.6%,22.4µM*,-69.4%,1.1,
O=C1/C(=C/c2ccsc2)N2CCC1CC2,?,4.0,-6.2,2.6%,9.6%,?,nt,
CCOc1ccc(/C=C/C(=O)N(C)CC(=O)Nc2cccc(F)c2)cc1OCC,-29.5%,nt,nt,nt,nt,-8.2%,nt,
O=C(O)CCC(=O)N1CCc2cc(S(=O)(=O)NC3CCCc4ccccc43)ccc21 (stereo unspecified),?,6.4,35.7,?,3.55µM*,?,20.0,
NNC(=O)c1csc(Cc2c(Cl)sc3ccc(Cl)cc23)n1,-18.5%,5.3,-5.9,15.6%,?,-4.2%,-29.9,
O=C(O)C1CCN(c2ccc(Cl)nn2)CC1,17.3%,-1.8,14.4,1.7%,nt,-0.4%,nt,

# Screening results (PubChem)
